# What was measured:
# Settings in all cases: concentration: 1 μM, replicates: in singlicate; n = 1
# DAPK2 = tested on: DAPK2
# DAPK3 = tested on: DAPK3
# DCAMKL1 = tested on: T1, DCAMKL1
# T1 construct: gene DCLK1
# DCAMKL2 = tested on: T2, DCAMKL2
# T2 construct: gene DCLK2
# DCAMKL3 = tested on: T3, DCAMKL3
# T3 construct: gene DCLK3
# DDR1 = tested on: DDR1
# DDR2 = tested on: DDR2
# DLK = tested on: T4, DLK
# T4 construct: gene MAP3K12
# DMPK2 = tested on: T5, DMPK2
# T5 construct: gene CDC42BPG
# DMPK = tested on: DMPK
# 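Further: KINOMEscan kinase panel screen.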
SMILES,%Inh (DAPK2) [%],%Inh (DAPK3) [%],%Inh (DCAMKL1) [%],%Inh (DCAMKL2) [%],%Inh (DCAMKL3) [%],%Inh (DDR1) [%],%Inh (DDR2) [%],%Inh (DLK) [%],%Inh (DMPK2) [%],%Inh (DMPK) [%]
Cc1ccc(-c2cc(-c3c[nH]nc3-c3ccccn3)ccn2)cc1 [GW684088],9,25,21,24,0,13,47,45,5,0
Cc1ccccc1-n1cnc2c(N)ncnc21 [SKF-97510],10,12,0,0,0,11,0,0,0,0
Cl.O=C(Nc1cccc(-c2nn3ncccc3c2-c2ccnc(Nc3cccnc3)n2)c1)c1c(F)cccc1F [GSK312879],27,6,12,0,0,94.4,4,14,13,15
CC(C)(C)c1ccc(C(=O)Nc2cn3cc(Cl)ccc3n2)cc1,0,3,15,0,18,0,20,0,0,0
Cl.Oc1ccc(-c2nc(-c3ccccc3)[nH]c2-c2ccncc2)cc1 [SB-428218],0,31,6,15,7,9,59,58,0,0
CC(=O)Nc1nc2cnc(Nc3cc(NC(=O)c4cccc(CCC#N)c4)ccc3C)nc2s1,6,8,12,13,12,100,86,0,3,12
COc1ccc2nc(-c3cccc(C)n3)nc(Nc3ccncc3)c2c1 [GSK204919],0,22,5,26,0,58,5,8,91.1,0
COc1ccccc1-c1ccc2c(NC(=O)C3CC3)n[nH]c2n1 [SB-711239],11,3,0,3,0,10,22,5,0,1
Cl.NC(=O)c1cccc(Nc2nccc(Nc3ccc(Oc4cccc(Cl)c4)c(Cl)c3)n2)c1 [GW659008],0,22,0,13,0,1,0,24,55,0
O=C(O)COc1ncnc2cc(-c3ccc4[nH]ncc4c3)sc12,0,5,0,2,8,0,7,34,3,13
Cc1csc(-c2nc(Nc3ccncc3)c3ccccc3n2)n1 [GW869640],26,48,29,28,30,22,35,0,35,17
O=C(Nc1n[nH]c2nc(-c3nccs3)c(Br)cc12)C1CCCC1 [SB-742609],0,5,9,16,0,0,11,14,0,0
Cc1cccc(-c2nc(Nc3ccncc3)c3ccccc3n2)n1 [GW855857],7,17,14,0,21,30,45,0,76,2
Cc1c(Cn2ccn3c(=O)cc(N4CCOCC4)nc23)cccc1C(F)(F)F [GSK2289044],12,12,3,0,13,0,8,0,0,64
Cc1ccc(NC(=O)Nc2cccc(Cl)c2)cc1-c1ccc(C(=O)Nc2ccncc2)cc1 [GSK1398468],0,22,17,0,0,99.7,72,25,8,0
O=C(Nc1ccc2c(c1)OCO2)NC1CCN(c2ccnc(Nc3ccc(F)cc3)n2)C1 (stereo not drawn) [GSK1379724],0,0,0,7,32,0,52,24,9,0
Nc1nc(-c2nccs2)c(-c2ccnc3ccccc23)s1 [GW693542],0,10,13,0,6,9,5,33,6,100
Cc1nnc(-c2ccc3occ(-c4ccc(S(C)=O)cc4)c3c2)[nH]1 (stereo not drawn),5,10,0,0,0,0,5,0,6,0
